For 40 compounds, inhibition results are on record in PubChem BioAssay.

Active and inactive are the calls of the source.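 The calls were made as follows: active = inhibition at or above 50% relative to wild type and mutant plate controls; inactive = inhibition below 50%.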

The assay can be described thus: inhibitors of Chlamydomonas gravitaxis, primary screen, whole organism, Chlamydomonas reinhardtii, WT vs cilia-less mutant, absorbance, 96-well (AID 463189).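 Also: 0% = wild type cc124 cells in DMSO and 100% = ciliumless bld1 mutant cells.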 The following applies: OD600 absorbance, 2 days, at 10 µM, stronger effect = higher value.
In general, inhibition refers to the relative decrease from the control value, in per cent. Consider `CCN(Cc1ccncc1)C(=O)C(CO)c1ccccc1` (stereo not given), for which the inhibition was 7.61% (inactive).

In the case of `CNc1cc(NS(=O)(=O)c2ccc(N)cc2)nc(NC)n1`, the inhibition is -3.79% (inactive).

As for `CCCCCCCCCCCCCCCCCCOC[C@H](COP(=O)([O-])OCC[N+](C)(C)C)OC`, the inhibition is -2.43% (inactive).

With `Cc1ccc([N+](=O)[O-])cc1S(=O)(=O)N(C)C`, the inhibition is -11.4% (inactive).

Consider `C[C@H]1CC2C3CCC4=CC(=O)C=C[C@]4(C)[C@@]3(Cl)[C@@H](O)C[C@]2(C)[C@@]1(O)C(=O)CO` (stereo not given in full), for which the inhibition was -2.71% (inactive).

Take `C=CCc1ccccc1OCC(O)CN[C@]1(C)CCC[C@H](C(C)(C)NC(=O)CBr)C1` (stereo not given in full): the inhibition was 16.4% (inactive).

In the case of `CSc1nc(N)c2ncn([C@@H]3O[C@H](COP(=O)(O)OP(=O)(O)OP(=O)(O)O)[C@H](O)C3O)c2n1` (stereo not given in full), the inhibition is -3.46% (inactive).

On to `CCCCC[C@H](CC(=O)NO)C(=O)N[C@H](C(=O)N1CCC[C@H]1CO)C(C)C`, for which the inhibition was -2.25% (inactive).

With `COc1cc(C(O)CO)ccc1OS(=O)(=O)O` (stereo not given), the inhibition was -4.77% (inactive).

`C[N+](C)(C)CCC(=O)c1cccc2ccccc12`: the inhibition is 7.13% (inactive).

Regarding `NC(=Nc1ccccc1)NC(=O)c1nc(Cl)c(N)nc1N`, the inhibition was -0.27% (inactive).

As for `CCCCCN(CCCCC)C(=O)C(CCC(=O)O)NC(=O)c1ccc(Cl)c(Cl)c1` (stereo not given), the inhibition was -0.994% (inactive).

As to `Cc1ccc2c(c1)C(N1CCN(C)CC1)=Nc1cccnc1N2`, the inhibition was 7.3% (inactive).

For the compound `COc1cc2c(cc1OC)-c1cc(=Nc3c(C)cc(C)cc3C)n(C)c(=O)n1CC2`, the inhibition is 10.5% (inactive).

For `O=[N+]([O-])c1cccc2c(Br)[nH]nc12`, the inhibition was 136% (active).

As to `CN1CCc2cc(Cl)c(O)cc2[C@@H](c2ccccc2)C1`, the inhibition is 5.1% (inactive).

As for `COc1[nH]c2ccc(F)cc2c1C(=O)OCC1CCN(CCNS(C)(=O)=O)CC1`, the inhibition is -12.7% (inactive).

As for `CN1C2CCC1CC(OC(=O)c1c[nH]c3ccccc13)C2` (stereo not given), the inhibition was 11.2% (inactive).

Regarding `CCN(CC)CCOC(=O)c1cc(Cl)c(N)cc1OC`, the inhibition was 2.34% (inactive).

On to `N#C/C(=C\c1ccc(O)c(O)c1)C(=O)NCc1ccccc1`, for which the inhibition is -4.45% (inactive).

Regarding `COC(=O)Nc1nc2ccc(C(=O)c3cccs3)cc2[nH]1`, the inhibition is 11.2% (inactive).

In the case of `O=C(OCCN1CCOCC1)C1(c2ccccc2)CCCCC1`, the inhibition is 2.35% (inactive).

For the compound `OC[C@H]1O[C@@H](n2cnc3c(NC4CCCC4)ncnc32)C(O)[C@H]1O` (stereo not given in full), the inhibition was 2.66% (inactive).

In the case of `CCN(CC)CCCC(C)Nc1ccnc2cc(Cl)ccc12` (stereo not given), the inhibition was 0.95% (inactive).

For `CN(CCOc1ccc(C[C@H](Nc2ccccc2C(=O)c2ccccc2)C(=O)O)cc1)c1ccccn1`, the inhibition was 1.04% (inactive).

As to `CC(O)C(O)[C@H]1CNc2nc(N)[nH]c(=O)c2N1` (stereo not given in full), the inhibition was 6.73% (inactive).

Regarding `CCCCCC[C@@H]([C@@H](C)O)n1cnc2c(N)ncnc21`, the inhibition is -0.492% (inactive).

Take `NC(=O)C(=O)O`: the inhibition was 0.681% (inactive).

For `Nc1nc2c(ncn2COC(CO)CO)c(=O)[nH]1`, the inhibition is 3.53% (inactive).

Take `Oc1ccc(C2CNCc3sccc32)cc1O` (stereo not given): the inhibition was 10.1% (inactive).

For `O=C(O)c1cc(=O)c2ccccc2[nH]1`, the inhibition was 9.15% (inactive).

In the case of `CNCCC(Oc1ccccc1C)c1ccccc1` (stereo not given), the inhibition is 10.9% (inactive).

Consider `Cc1ccc(O)c(N=Nc2ccccc2)n1`, for which the inhibition is -1.99% (inactive).

In the case of `N[C@@H](CC(=O)O)C(=O)O`, the inhibition was 4.32% (inactive).

As to `O=S(=O)(c1cccc2c(I)cccc12)N1CCCNCC1`, the inhibition is -1.51% (inactive).

For the compound `CC(N=C(NC#N)Nc1ccncc1)C(C)(C)C` (stereo not given), the inhibition was -9.18% (inactive).

`COc1cc2c(cc1O)CC[C@@H]1[C@@H]2CC[C@]2(C)[C@@H](O)CC[C@@H]12`: the inhibition was -5.37% (inactive).

With `COc1ccccc1N1CCN(CCCCNS(=O)(=O)c2cccc3c(N(C)C)cccc23)CC1`, the inhibition was -0.327% (inactive).

Turning to `Nc1ccc(N2C(=O)c3ccccc3C2=O)c(Cl)c1`, the inhibition was -0.463% (inactive).

On to `NC(=O)c1cc[n+](CC2=C(C(=O)O)N3C(=O)[C@@H](NC(=O)[C@@H](c4ccccc4)S(=O)(=O)[O-])[C@H]3SC2)cc1`, for which the inhibition was -6.94% (inactive).
